Hits are enriched below; roughly 4.6% of the tested compounds scored in any of these assays.
GAA850 FXN act = FXN promoter activators, primary screen, cell-based, luciferase luminescence, HEK293 lucGAA850; HEK293 lucGAA850 FXN promoter luciferase reporter, 24 h; percent of 10 µM SAHA response; activation, % at 6 µM; 0.56% of 360,000 active;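 active = activation above the average of all compounds screened plus 3 SD, cutoff fixed separately per campaign, cut at about 7.5% in these data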
HSF1 inhib = HSF1 inhibitors in luciferase reporter cells, primary screen, cell-based, NIH3T3, luminescence; NIH3T3-HGL HSE-luciferase, MG132-induced, luminescence 8 h; stronger effect = lower value; activity change, negative = inhibition, % at 7.5 µM (by protocol); 0.77% of 300,000 active;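 active = more than half of replicate wells show activity change below -50%, luminescence cut by over half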;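 note: luciferase reports HSF-1 transcriptional activity via heat shock element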
HSF-1 act = HSF-1 activators, primary screen, NIH3T3-HGL cells, MG132 stress, luminescence, single point. NIH3T3-HGL HSF-1 luciferase reporter, 8 h; 100% = twice DMSO control signal. 1.7% of 300,000 active. AID 504408, 2011. activation, % at 9 µM;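 active = mean replicate activation of at least 50% with a set share of replicates each reaching 50%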
AHR activator = AHR activators, primary screen, cell-based, luminescence, luciferase reporter, human; AHR-responsive luciferase reporter cells; activation, % at 5 µM; 2.5% of 320,000 active; AID 2796, 2010; in the data active = activation above about 47%
Target sequence (P35869 whole entry, looked up): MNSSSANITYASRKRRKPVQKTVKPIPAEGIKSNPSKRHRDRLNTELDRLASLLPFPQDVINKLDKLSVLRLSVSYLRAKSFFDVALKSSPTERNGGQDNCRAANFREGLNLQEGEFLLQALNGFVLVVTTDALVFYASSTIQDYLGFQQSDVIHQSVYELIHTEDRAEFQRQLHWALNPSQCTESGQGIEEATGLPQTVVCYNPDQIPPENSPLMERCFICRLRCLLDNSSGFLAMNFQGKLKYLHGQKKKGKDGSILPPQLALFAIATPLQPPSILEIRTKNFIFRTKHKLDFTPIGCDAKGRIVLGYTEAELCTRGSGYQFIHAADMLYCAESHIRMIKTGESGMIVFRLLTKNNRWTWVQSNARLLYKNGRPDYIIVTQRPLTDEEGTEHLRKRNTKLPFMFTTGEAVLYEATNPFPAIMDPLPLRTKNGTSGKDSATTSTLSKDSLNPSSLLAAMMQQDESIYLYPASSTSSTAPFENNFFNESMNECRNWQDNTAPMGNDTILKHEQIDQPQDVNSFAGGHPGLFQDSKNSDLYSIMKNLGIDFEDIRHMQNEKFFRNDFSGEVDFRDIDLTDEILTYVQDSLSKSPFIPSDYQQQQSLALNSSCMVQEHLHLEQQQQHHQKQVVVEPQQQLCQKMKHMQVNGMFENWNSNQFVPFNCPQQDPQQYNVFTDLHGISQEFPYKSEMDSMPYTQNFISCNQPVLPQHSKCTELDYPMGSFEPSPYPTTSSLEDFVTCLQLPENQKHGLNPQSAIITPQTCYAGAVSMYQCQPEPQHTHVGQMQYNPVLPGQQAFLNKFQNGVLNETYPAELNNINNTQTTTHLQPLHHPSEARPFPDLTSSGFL
Large screens that a line does not name were inactive.

O=C(NCCc1c[nH]c2ccccc12)/C(=C\c1cccnc1)NC(=O)c1ccccc1Br	none
CCCCOC(=O)Nc1ccccc1C(=O)OC	none
Cc1sc2nc(CN(Cc3cccs3)C(=O)NC3CCCCC3)[nH]c(=O)c2c1C	AHR activator 65
COc1ccc(/C=N/NC(=O)c2ccccc2OC)cc1COc1ccccc1[N+](=O)[O-]	AHR activator 66.2
CN(Cc1ccccc1)C(=O)c1cc(-c2ccc(Br)cc2)on1	HSF-1 act 62
O=S(=O)(c1ccccc1)N1CCN(c2ccccc2)CC1	none
CN1C[C@H](C(=O)N[C@]2(C)O[C@@]3(O)[C@@H]4CCCN4C(=O)[C@H](Cc4ccccc4)N3C2=O)CC2c3cccc4[nH]cc(c34)C[C@H]21 (stereo partly specified)	none (no result: HSF1 inhib, HSF-1 act)
Cc1cccc(C)c1OCC(=O)NCc1nnc(SCC(=O)NC2CCCCC2C)n1C (stereo unspecified)	HSF-1 act 94
CCNC(=O)CSc1nnc(-c2cc(-c3ccc(Cl)cc3)nc3ccccc23)o1	AHR activator 50
CC(NC(=O)c1cc(-c2ccncc2)nc2ccc(Cl)cc12)C1CCCO1 (stereo unspecified)	none
CC(C)(C)c1ccc(C(=O)NC(=S)Nc2ccc(N3CCOCC3)cc2)cc1	none
Cc1cccc(C)c1NC(=O)CNC(=O)C(C)N1CCCCC1 (stereo unspecified)	none (no result: HSF1 inhib, HSF-1 act)
O=C(/C=C/c1ccc(O)cc1)c1ccc(O)cc1O	HSF-1 act inconclusive, AHR activator 66
NNC(=O)CNC(c1ccccc1)c1cc(Br)ccc1N (stereo unspecified)	none
Cc1cc(N2C(=O)C(O)=C(C(=O)c3cc4ccccc4o3)C2c2ccc(Br)cc2)no1 (stereo unspecified)	none
CCn1c(SCC(=O)N/N=C/c2ccc(OC)c(OC)c2)nc2ccccc21	none (no result: HSF1 inhib, HSF-1 act)
O=C(N/N=C/c1c[nH]c2ccccc12)c1cccc([N+](=O)[O-])c1	AHR activator 70
CCc1ccc(NC2=NC(C(=O)c3ccccc3)CC(=O)N2)cc1 (stereo unspecified)	none
C#CC[N+](C)(C)CCCCCCCCCC	none
COC(=O)c1ccc(C2Nc3cccc4cccc(c34)N2)cc1	none
Cc1ccc(C(O)(C(=O)NNc2ccccn2)c2ccc(C)cc2)cc1	none
Cc1ccc(-n2nc(C)c(/C=N/NC(=O)c3cccnc3)c2Cl)cc1	AHR activator 47.1
CCOc1ccc(-c2nnc3ccc(SCC(=O)Nc4nc5ccc(C)cc5s4)nn23)cc1	AHR activator 63
COc1ccc(CC(=O)NCC(=O)Nc2ccccc2Br)cc1	HSF-1 act 56
CC(=O)Nc1cccc(N(C)S(C)(=O)=O)c1	none
CC(=O)N(C)C[C@H]1Oc2cc(Br)ccc2S(=O)(=O)N([C@H](C)CO)C[C@@H]1C	none (no result: HSF1 inhib, HSF-1 act, AHR activator)
CCC(=O)NC(c1ccco1)c1cc(Cl)c2cccnc2c1O (stereo unspecified)	HSF1 inhib -72
CCc1nnc(NC(=O)c2oc3cc(C)c(C)cc3c2C)s1	none
COc1ccc(OC)c(Nc2c3ccccc3nc3ccccc23)c1	none
CCc1c(N)nc(N)nc1Nc1ccccc1Cl	none (no result: HSF1 inhib, HSF-1 act, AHR activator)
COc1ccc(C#Cc2c(C=O)n(C)c3ccccc23)cc1	AHR activator 73 (no result: HSF1 inhib, HSF-1 act)
CCCCCCCn1c(C)nnc1-c1cnn(C)c1N	AHR activator 70
Cc1cc(NC(=O)c2cccc(Cl)c2)n[nH]1	AHR activator 71
Cc1cc(NC(=O)/C=C/c2cccc(F)c2)n(-c2nc3ccccc3[nH]2)n1	AHR activator 74.2
C=CCNC(=S)NC(=O)c1oc2ccccc2c1C	AHR activator 66
Nc1nonc1-n1nnc(C(=O)N/N=C/c2ccc(Br)cc2)c1-c1ccc2c(c1)OCO2	none
CC(C)n1c(SCC(=O)NC2CCCCC2)nnc1-c1ccco1	HSF-1 act 67
Cc1ccc(OCC(=O)c2cc(C)n(-c3ccccc3)c2C)c([N+](=O)[O-])n1	HSF1 inhib -61.8
COc1cc(/C=N/NC(N)=O)cc(Br)c1OCc1ccccc1C	none
O=C(NC(=S)Nc1ccc(Cl)cn1)C(c1ccccc1)c1ccccc1	none
O=C(Nc1nccs1)c1ccc2ccccc2c1	AHR activator 54
CCN(CC)C(=O)COc1ccc2oc(C)c(C(=O)OC(C)C)c2c1	AHR activator 67
C/C(=N/NC(=O)Cc1cc(=O)[nH][nH]1)c1ccc([N+](=O)[O-])cc1	none
COc1ccc(-n2sc3c(c2=S)-c2cc(OC)ccc2NC3(C)C)cc1	AHR activator 66
CN1C(=O)c2ccc(NC(=O)CCS(=O)(=O)c3ccccc3)cc2C1=O	none
C=CCNC(=O)c1ccc2nccnc2c1	none
Cc1ccc(S(=O)(=O)NC(=O)Nc2cc(C(C)(C)C)on2)cc1	none
S=C(Nc1ccccc1)Nc1ccc(Cl)cn1	HSF-1 act 78.0
Cc1cc(NC(=O)/C=C/c2ccc(F)cc2)n(-c2nc3ccccc3[nH]2)n1	none
CCCC(=O)n1nc(-c2cccnc2)nc1NCc1cccs1	none (no result: AHR activator)
CC(=O)Nc1cccc(Nc2nc(-c3ccccc3F)nc3ccccc23)c1	none
O=C(CSc1n[nH]c(-c2cccs2)n1)NCc1ccc2c(c1)OCO2	AHR activator 58
O=c1oc2ccccc2cc1-c1csc(Nc2nc3ccc(F)cc3s2)n1	none (no result: GAA850 FXN act)
O=C(Nc1ccc(S(=O)(=O)N2CCCC2)cc1)c1ccc([N+](=O)[O-])o1	none (no result: HSF1 inhib, HSF-1 act)
O=C1C2CCCCC2C(=O)N1Cc1ccccc1 (stereo unspecified)	HSF-1 act 68
FC(F)(F)c1cc(-c2cccs2)nc(-n2cc(Br)cn2)n1	AHR activator 49.9
Cc1cccc(Nc2nc(-c3ccc(O)c(O)c3)cs2)n1	none
C/C(=N\NC(=O)C1CCCC1)c1ccc(Cl)c(Cl)c1	none (no result: HSF1 inhib, HSF-1 act, AHR activator)
Cc1ccc(NC(=O)CSc2nnc(C)c(=O)[nH]2)cc1C	none
O=c1c2ccccc2sc2ccc(C#CC3(O)CCCCC3)cc12	HSF1 inhib -92
Oc1ccccc1/C=C/c1noc(-c2ccccc2O)n1	AHR activator 66
CCS(=O)(=O)N1Cc2ccccc2CC1C(=O)Nc1nc2ccccc2s1 (stereo unspecified)	HSF1 inhib -60.8
Nn1c(SCc2cccc(Cl)c2)nnc1-c1ccncc1	none
COc1cccc2cc(C(=O)Nc3ccccc3C)/c(=N/NS(=O)(=O)c3ccccc3)oc12	none
Cc1ccc(S(=O)(=O)N2CCN(C(=O)CCn3cncn3)CC2)cc1	none
CCOC(=O)c1cc2nc(-c3ccco3)cc(C(F)(F)F)n2n1	HSF1 inhib -89.0
Cc1ccnc(NC(=O)c2ccc([N+](=O)[O-])s2)c1	HSF-1 act 70
COc1cc(/C=N/n2c(-c3cc(C)[nH]n3)n[nH]c2=S)ccc1O	none
Cc1cccc(-c2c3c(=O)n(C)c(=O)n(C)c3c3cccnn23)c1	AHR activator 60
N#C/C(=C1\CCCN1)c1nc2ccccc2c(=O)[nH]1	none
O=C(COc1ccc2ccc(=O)oc2c1)Nc1ccc(CCO)cc1	none

High-throughput results as filed in PubChem.
